Source: PubChem BioAssay
Compounds with a hit are over-represented: about 19% of the library has one in this group of screens.
CHX counter – Cycloheximide Counterscreen for Small Molecule Inhibitors of Shiga Toxin | max response, % | cell reporter, cycloheximide protein synthesis inhibition counterscreen | 300,000 tested, 12% active | AID 2314, 2010; in the data active means max response mostly above about 13%, no sharp cut-off; inactive means mostly below about 14%; further: read at 38.3 µM for the half of the compounds with a filed dose
Shiga inhibitor – A qHTS for Small Molecule Inhibitors of Shiga Toxin. inhibition, % at 38.7 µM. 290,000 tested, 9.2% active. AID 2315, 2010. Vero cells, Shiga toxin protein synthesis inhibition reporter; in the data active means inhibition mostly above about 28%, no sharp cut-off; inactive means mostly below about 43%
Pf growth 48h – Primary qHTS for delayed death inhibitors of the malarial parasite plastid, 48 hour incubation; P. falciparum luciferase growth in erythrocytes, 48 h; Potency, µM (doses to about 28.7 µM), most hits filed as inhibitors; 310,000 tested, 5.9% active
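Growth was read as firefly luciferase luminescence after a 48 h, 37 C, 5% CO2 exposure of compounds to reporter-bearing P. falciparum cultures (0.1% parasitemia, 2% hematocrit final) in Albumax-supplemented RPMI 1640.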
Pf growth 96h – Primary qHTS for delayed death inhibitors of the malarial parasite plastid, 96 hour incubation | P. falciparum luciferase reporter growth, 96 h | Potency, µM (highest dose often 28.7 µM), actives largely listed as inhibitors | 320,000 tested, 6.9% active
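Plates of compound plus infected erythrocytes (2% hematocrit, 0.05% parasitemia final) incubate 96 hours, 37 C, 5% CO2. Detection reagent added; reduced luminescence from the parasites' luciferase reporter flags inhibition.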
Marburg entry inh – qHTS for inhibitors of binding or entry into cells for Marburg Virus. 300,000 tested, 1.8% active. Marburg virus pseudotyped entry inhibition, cell reporter. Potency, µM (top dose mostly 37.8 µM), hits mostly inhibitors; calls by dose curve; tested in HEK293 cells
LASV entry inh – qHTS for Inhibitors of binding or entry into cells for Lassa Virus. Lassa virus pseudotype entry inhibition, cell reporter. Potency, µM (doses to about 37.9 µM), actives largely listed as inhibitors. 300,000 tested, 1.2% active; calls by dose curve; tested in HEK293 cells; further: nearly all actives have a fitted effect of over 50% in size
Hits are given with their value; - = inactive; ? = inconclusive; . = no result shown; [ ] = remark or other dose. Unless noted, the call rests on the fitted dose curve; in most records, active means well fitted inhibition curve with a large enough effect; inconclusive means small, poorly fitted or top-dose-only effect, or another doubt; inactive means no such curve, though single readings can be large or run the other way.

SMILES | CHX counter | Shiga inhibitor | Pf growth 48h | Pf growth 96h | Marburg entry inh | LASV entry inh
CNc1ncc(C(=O)c2ccc(F)cc2)s1 | 42.7 | 67.4 | - | - | ? | -
O=C(COc1ccccc1Cl)NC(=S)N1CCc2ccccc21 | 50 | - | - | ? | - | -
CCN(CC(=O)Nc1c(F)cccc1F)C(=O)CNC(=O)c1cccs1 | . | . | - | - | - | -
Cc1ccc(C(=O)N/C(=C\c2ccc3c(c2)OCO3)C(=O)Nc2ccc(C(=O)O)cc2)cc1 | - | 39 | - | ? | ? | -
COc1ccc(NC(=O)c2sc3nc(N4CCOCC4)c4c(c3c2N)CCCC4)c(OC)c1 | - | - | - | - | ? | -
CC1CCCC(NC(=O)C2CCCN2S(=O)(=O)c2cccc3nsnc23)C1C (stereo not drawn) | - | - | . | - | . | .
COc1ccc2c(c1)CCCC2=O | . | . | . | . | - | ?
Cc1ncoc1C(=O)N1CCc2c([nH]c3ccccc23)C1C1CCCCC1 (stereo not drawn) | 52 | 72 | 15µM | ? | - | ?
CC(=O)N1[C@H](C)C=C[C@]1(Cc1ccccc1)C(=O)NCCc1c[nH]c2ccccc12 | - | - | ? | ? | . | .
N#CCC(=O)Nc1ccc(C(=O)OCC(=O)NCc2ccc3c(c2)OCO3)cc1 | . | . | 8.28µM | ? | - | -
O=C(N=Nc1c(O)[nH]c2ccccc12)c1ccccc1NS(=O)(=O)c1cccs1 | - | - | - | - | ? | -
Cc1ccc(CN(Cc2ccco2)C(=S)NCC(=O)NCc2cccnc2)cc1 | - | - | - | - | - | -
COc1ccccc1NC(=O)N1c2ccc(F)cc2CCC1C (stereo not drawn) | - | - | - | 4.7µM | - | -
Cc1ccc(S(=O)(=O)N2CCC(C(=O)Nc3ccccc3N3CCCC3)CC2)c(C)c1 | . | . | 9.3µM | ? | ? | -
Cc1ccc(C(=O)CCC(=O)OCC(=O)Nc2ccccc2SCC#N)cc1 | . | . | - | - | . | .
COc1ccccc1-c1cc2ccccc2[nH]1 | 38 | 69 | - | - | - | -
CCCOc1ccc(C(=O)N(Cc2ccco2)Cc2ccco2)cc1 | . | . | . | . | - | ?
N#C/C(=C\c1cccs1)C(=O)NCc1ccco1 | 38.6 | 56.1 | - | ? | - | ?
COc1cccc(CNC(=O)COc2cc3c(c4oc(=O)cc(C)c24)CCC(C)(C)O3)c1 | - | - | 9.3µM | 13µM | . | .
OCCCNCc1ccc(N(c2ccccc2)c2ccccc2)cc1 | - | - | ? | 2.3µM | ? | -
COc1ccc(C(=O)CC(CC(=O)c2ccc(OC)cc2)C(=O)O)cc1 | . | . | ? | - | . | .
CN1C(=O)/C(=C\c2ccc(N3CCCCCC3)cc2)C(=O)NC1=S | - | - | - | - | . | .
CCC(=O)N/C(N)=N/c1nc(C)c2cc(C)c(C)cc2n1 | - | - | 1.7µM | 1.7µM | - | -
CC(=C/C(=O)O)/C=C/c1ccco1 | - | - | ? | ? | ? | -
CN(CC(=O)Nc1ccc(S(=O)(=O)N2CCCC2)cc1)Cc1cccc(Cl)c1Cl | - | - | - | 9.3µM | ? | ?
SMILES | CHX counter | Shiga inhibitor | Pf growth 48h | Pf growth 96h | Marburg entry inh | LASV entry inh
CC(C)CNS(=O)(=O)c1ccc(S(=O)(=O)N2CCCN(Cc3ccccc3)C2)cc1 | - | - | 12µM | - | ? | -
c1ccc(-n2cc(CN3CCC(N4CCOCC4)CC3)c(-c3ccc4c(c3)OCO4)n2)cc1 | - | - | ? | ? | ? | ?
Cc1cccc(OCCNC(=O)c2cc(-n3cnnc3)ccc2Cl)c1 | - | - | - | - | - | -
O=C(Nc1ccc2c(c1)Cc1ccccc1-2)c1cc2ccccc2o1 | . | . | . | . | - | -
OC1(c2ccc(Cl)cc2)CCN(Cc2cn[nH]c2-c2ccc(F)cc2)CC1 | - | - | 13µM | ? | ? | -
CC(C)=CC(=O)N1CCC(N2CCC(C(=O)N3CCOCC3)CC2)CC1 | - | - | - | - | . | .
NC(=S)NNc1ccnc2cc(Cl)ccc12 | - | - | 2.9µM | ? | ? | -
CCOC(=O)[C@@H]1[C@H]2COc3cc(OC)ccc3[C@@H]2N2C(=O)N(c3ccc(C)cc3)C(=O)[C@@]12C | - | - | ? | ? | . | .
COC(=O)C(Nc1nccs1)(OC)C(F)(F)F (stereo not drawn) | - | - | - | - | - | -
C#CCNC(=O)C1=C[C@@H](c2cn(C(C)=O)c3ccccc23)C[C@@H](OCCCCO)O1 | - | - | ? | ? | . | .
O=C(c1nnsc1S(=O)c1ccc(Cl)cc1)N1CCOCC1 (stereo not drawn) | 59.8 | - | 16.5µM | - | ? | ?
CCOC(=O)c1c(C)[nH]c(CCC(=O)NCc2ccc(N(C)C)cc2)c1C | . | . | . | . | . | -
CCOc1ccc(C2=Nc3ccccc3C(c3ccc(N4CCOCC4)cc3)=NN2)cc1 | 45.7 | 162.8 | ? | ? | ? | ?
CC(/C=C/c1ccco1)=N\NC(=O)c1cc(C)[nH]n1 | - | - | - | - | - | -
O=C(N/N=C/c1ccco1)c1cc(-c2cccc3ccccc23)n[nH]1 | 26 | 58 | - | - | - | -
Oc1ccc2ccccc2c1/C=C/c1ccc2c(Br)cc(Br)c(O)c2n1 | . | . | . | . | ? | -
CCOc1ccc(C(=O)NCC(=O)OCc2cc([N+](=O)[O-])cc3c2OCOC3)cc1OCC | - | - | - | - | - | -
Cc1nc(C)c(C(=O)N2CCCC(C(=O)c3cc(F)ccc3F)C2)s1 (stereo not drawn) | - | - | - | 5.86µM | - | ?
COC(=O)C1=C(N)Oc2cc(C)n(Cc3cccnc3)c(=O)c2C1c1ccc(OC)c(OC)c1 (stereo not drawn) | - | - | - | - | - | -
O=C(Nc1cccc(C(=O)O)c1)/C(=C\c1ccco1)NC(=O)c1ccc(Br)o1 | - | - | - | - | - | -
O=[N+]([O-])c1ccc2oc(-c3ccccc3)nc2c1 | 35 | 69 | - | - | - | .
CCN(CC)S(=O)(=O)c1ccc(C(=O)Nc2cc3oc4ccccc4c3cc2OC)cc1 | - | - | - | ? | - | ?
CC1CCc2nc(/C(C#N)=C/c3ccncc3)sc2C1 (stereo not drawn) | 38 | 96 | ? | - | - | -
CCCN1C(=O)C(Cc2nc3ccccc3c(=O)n2CC)c2cc(Br)ccc21 (stereo not drawn) | . | . | . | . | - | -
